# Test results reported in PubChem BioAssay (Tox21).
# Records with an inconclusive call do not appear. A number with no mark means an inactive call. Calls follow the shape of the dose curve; as a rule, active = well fitted cell-killing curve with a large enough effect in the repeat runs; inconclusive = weak or mixed curves, or effect the other way; inactive = no such curve, though single readings can be large or run the other way.
# Experiment: qHTS assay to identify small molecule antagonists of the vitamin D receptor (VDR) signaling pathway - cell viability counter screen (AID 743225); also: nearly all actives have a fitted effect of over 50% in size
# Conditions: VDR-bla HEK293T viability, CellTiter-Glo luminescence, 16 h; series mostly up to 61 µM; viability change, negative = cytotoxic: at the top concentration
# Description: U.S. Tox21 Program National Center for Advancing Translational Sciences [NCATS] NIH Chemical Genomics Center [NCGC] U.S. Environmental Protection Agency [EPA] National Institutes of Environmental Health Sciences [NIEHS] National Toxicology Program [NTP] U.S. Food and Drug Administration [FDA] Tox21 Assay Overview: The vitamin D receptor (VDR), a member of nuclear hormone receptor superfamily, plays a critical role in calcium homeostasis and bone metabolism. It is also involved in cell differentiation and growth, and thrombogenicity. To identify the compounds that inhibit VDR signaling, the VDR-UAS-bla HEK 293T cell line (Invitrogen, Carlsbad, CA, USA) containing a beta-lactamase reporter gene under the control of an upstream activator sequence (UAS) was used to screen the Tox21 10K compound library. The cytotoxicity of the Tox21 compound library against the VDR-bla cell line was tested in parallel by measuring the cell viability using CellTiter-Glo assay (Promega, Madison, WI) in the same wells.
# Tox21 Assay Protocol Summary: VDR-bla cells were dispensed at 2,000 cells/5 uL of assay medium per well into black wall/clear-bottom 1536-well plates using a Multidrop Combi (Thermo Fisher Scientific, Waltham, MA) dispenser. After the assay plates were incubated at a 37C and 5% CO2 for 4 h, 23 nL of compounds dissolved in DMSO, positive controls or DMSO only was transferred to the assay plate by a Pintool station (Kalypsys, San Diego, CA), followed by addition of 1 uL of 1-alpha, 25-Dihydroxy Vitamin D3 (3 nM, final concentration in the wells) using a Bioraptr Flying Reagent Dispenser (FRD) workstation (Beckman Coulter, Indianapolis, IN). The plates were incubated at 37C and 5% CO2 for 16 h, and then 1 uL of LiveBLAzerTM B/G FRET substrate was added using a Bioraptr FRD. The plates were incubated at room temperature for 2 h and fluorescence intensity was measured by an Envision plate reader (PerkinElmer, Shelton, CT). For cell viability readout that measures cytotoxicity, 3 ul/well of CellTiter-Glo reagent was added into the assay plates using a Bioraptr FRD. After 30 min incubation at room temperature, the luminescence intensity in the plates was measured using a ViewLux plate reader (PerkinElmer).
# % is scaled to controls: 0 for no effect and ±100 for the full control effect.
row,SMILES,"viability change, negative = cytotoxic"
1,O=C(O)c1cccc(Cl)c1,-27.4%
2,O=C(N[C@H]1CN2CCC1CC2)c1cc2ccoc2cn1,-32.7%
3,BrCCCCCCBr,1.31%
4,O=S(=O)(O)C(F)(F)C(F)(F)C(F)(F)C(F)(F)C(F)(F)C(F)(F)F,-4.39%
5,c1cc[c]([Hg][c]2ccccc2)cc1,-1.52%
6,CNC(=O)Oc1c(C(C)(C)C)cc(C)cc1C(C)(C)C,10.4%
7,N#CCBr,2.45% [at 78.8 µM]
8,CCOP(=S)(OCC)SCSc1ccc(Cl)cc1,-2.83%
9,O=[N+]([O-])c1cc(Cl)c(Cl)c(Cl)c1,17%
10,CCOP(=S)(OCC)Oc1cc(-c2ccccc2)on1,-30%
11,O=[N+]([O-])c1cccc2cccnc12,-8.51% [at 78.8 µM]
12,N#CCCC#N,4.37%
13,COc1cc2c(cc1OC)[C@@]13CCN4CC5=CCO[C@H]6CC(=O)N2[C@H]1[C@H]6[C@H]5C[C@H]43,0.442%
14,CCOP(=S)(OCC)SCSP(=S)(OCC)OCC,-4.66%
15,NC1=NC(=O)C(c2ccccc2)O1 (stereo not given),-7.39%
16,C=C(C)CN(CC)c1c([N+](=O)[O-])cc(C(F)(F)F)cc1[N+](=O)[O-],-0.709%
17,N#CC(O)c1ccccc1 (stereo not given),7.43%
18,CCCCCCI,-1.69%
19,CC(C1CC1)C(O)(Cn1cncn1)c1ccc(Cl)cc1 (stereo not given),9.46%
20,[Cl][Sn]([Cl])([Cl])[Cl],-12.1% [at 78.8 µM]

row,SMILES,"viability change, negative = cytotoxic"
1,CNC(=O)N(C)c1nc2ccccc2s1,10.2%
2,CCOc1nc(C(Cl)(Cl)Cl)ns1,10%
3,O=C1OC(=O)C2C1C1(Cl)C(Cl)=C(Cl)C2(Cl)C1(Cl)Cl (stereo not given),0% [at 78.8 µM]
4,CCOP(=O)(N=C1SCCS1)OCC,10.1%
5,CC1=C(C(=O)O)N2C(=O)[C@@H](N)[C@H]2SC1,-18.3% [at 28.5 µM]
6,c1ccc(N2CCNCC2)cc1,0.292%
7,CC(C)(C)OC(=O)c1ncn2c1[C@@H]1CCCN1C(=O)c1c(Br)cccc1-2,5.49%
8,Cc1cccc(C#N)c1,17.6%
9,CCCCc1c(C)nc(NCC)[nH]c1=O,8.27%
10,O=C(CCCN1CCC(n2c(=O)[nH]c3ccccc32)CC1)c1ccc(F)cc1,-0.317%
11,CC1=NNC(=O)N(/N=C/c2cccnc2)C1,3.33%
12,COC(=O)c1ccccc1S(=O)(=O)NC(=O)N(C)c1nc(C)nc(OC)n1,-18.3% [at 78.8 µM]
13,CC1COC2(c3ccccc3Cl)c3cc(Cl)ccc3NC(=O)CN12 (stereo not given),0.292%
14,CNC(=O)Oc1ccccc1C1OCCO1,-26.1%
15,CNC(=O)Oc1cccc(C(C)C)c1,10.4%
16,CNC(=O)O/N=C(\C)SC,9.56%
17,NC(=O)O,0.352%
18,O=C(Cc1ccccc1)OCc1ccccc1,-10.5% [at 78.8 µM]
19,COc1cc(OC)nc(NC(=O)NS(=O)(=O)c2ncccc2OCC(F)(F)F)n1,10.4%
20,C[C@@H]1CN(C2CCC(C#N)(c3ccc(F)cc3)CC2)CC[C@]1(C(=O)O)c1ccccc1 (stereo not given in full),0.605%
